“And” between values parts separate entries of the source, which are not always exact repeats. Equal entries are not always repeated. In all, about 5,500 compounds went through this assay and about 2,000 (36%) were called active. Another 18% or so got no clear call; they are omitted. Cut-off read from the data, not from the text of the source: active = normalized growth mostly below about 0.91 (no sharp cut-off); inconclusive = no clear call, values can overlap the other calls; inactive = mostly above about 0.92. The list shows a part of the results.
Assay: chemical genetic growth profiling, strain panel (AID 1159580);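 note: tested at 20 µM; growth read once vehicle control cultures reached saturation at 30 °C; 1 = growth at the plate median or of vehicle wells; lower values mean less growth of the strain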
Conditions: S. cerevisiae deletion strains, growth OD

Measured: normalized growth

CS(=O)(=O)CCCCN=C=S
inactive: locus YBR171W, strain sec66, stronger effect = lower value 0.954 | locus YBR229C, strain ROT2, stronger effect = lower value 0.96 | locus YDL005C, strain med2, stronger effect = lower value 1.01 | locus YDL185W, strain tfp1, stronger effect = lower value 0.948 | locus YDR137W, strain rgp1, stronger effect = lower value 0.918 | locus YDR150W, strain NUM1, stronger effect = lower value 0.963 | locus YDR159W, strain sac3, stronger effect = lower value 0.898 | locus YEL061C, strain CIN8, stronger effect = lower value 0.978 | locus YER111C, strain swi4, stronger effect = lower value 0.988 | locus YER155C, strain BEM2, stronger effect = lower value 1.01 | locus YER167W, strain BCK2, stronger effect = lower value 0.973 | locus YGL167C, strain pmr1, stronger effect = lower value 0.964 | locus YIL073C, strain SPO22, stronger effect = lower value 0.772 | locus YJL115W, strain asf1, stronger effect = lower value 0.941 | locus YJL134W, strain LCB3, stronger effect = lower value 0.981 | locus YJL168C, strain set2, stronger effect = lower value 0.954 | locus YKL068W, stronger effect = lower value 1.01 | locus YKL085W, strain MDH1 (second series), stronger effect = lower value 1 | locus YKL085W, strain MDH1, stronger effect = lower value 1 | locus YLR039C, strain RIC1, stronger effect = lower value 0.758 | locus YLR102C, strain apc9, stronger effect = lower value 0.983 | locus YLR262C, strain YPT6, stronger effect = lower value 0.797 | locus YLR342W, strain FKS1 (second series), stronger effect = lower value 0.813 | locus YLR357W, strain rsc2, stronger effect = lower value 0.98 | locus YMR078C, strain ctf18, stronger effect = lower value 0.965 | locus YMR125W, strain sto1, stronger effect = lower value 0.947 | locus YMR307W, strain GAS1, stronger effect = lower value 0.734 | locus YOL012C, strain htz1 0.428 | locus YOR061W, strain CKA2, stronger effect = lower value 0.936 | locus YOR080W, strain dia2, stronger effect = lower value 0.966 | locus YPR119W, strain clb2, stronger effect = lower value 1 | locus YPR141C, strain kar3, stronger effect = lower value 0.981
active: locus YAL021C, strain ccr4, stronger effect = lower value 0.889 | locus YAL030W, strain snc1, stronger effect = lower value 0.734 | locus YBL061C, strain skt5, stronger effect = lower value 0.746 | locus YBR009C, strain hhf1, stronger effect = lower value 0.495 | locus YBR021W, strain FUR4, stronger effect = lower value 0.847 | locus YBR023C, strain chs3, stronger effect = lower value 0.769 | locus YBR231C, strain swc5, stronger effect = lower value 0.504 | locus YBR279W, strain paf1, stronger effect = lower value 0.708 | locus YCL011C, strain gbp2, stronger effect = lower value 0.551 | locus YCL016C, strain dcc1, stronger effect = lower value 0.751 | locus YCL029C, strain bik1, stronger effect = lower value 0.822 | locus YCL061C, strain MRC1, stronger effect = lower value 0.834 | locus YCL069W, strain vba3, stronger effect = lower value 0.663 | locus YCR088W, strain abp1, stronger effect = lower value 0.84 | locus YDL035C, strain GPR1, stronger effect = lower value 0.791 | locus YDL040C, strain nat1, stronger effect = lower value 0.896 | locus YDL074C, strain BRE1, stronger effect = lower value 0.683 | locus YDL101C, strain DUN1, stronger effect = lower value 0.853 | locus YDL134C, strain PPH21, stronger effect = lower value 0.762 | locus YDL192W, strain arf1, stronger effect = lower value 0.688 | locus YDR001C, strain nth1, stronger effect = lower value 0.896 | locus YDR069C, strain doa4, stronger effect = lower value 0.829 | locus YDR101C, strain arx1, stronger effect = lower value 0.742 | locus YDR162C, strain NBP2, stronger effect = lower value 0.69 | locus YDR195W, strain ref2 1.2 [resistant] | locus YDR297W, strain sur2, stronger effect = lower value 0.737 | locus YDR318W, strain mcm21, stronger effect = lower value 0.816 | locus YDR334W, strain swr1, stronger effect = lower value 0.375 | locus YDR335W, strain msn5, stronger effect = lower value 0.802 | locus YDR388W, stronger effect = lower value 0.869 | locus YDR392W, strain spt3, stronger effect = lower value 0.474 | locus YDR502C, strain sam2, stronger effect = lower value 0.696 | locus YEL003W, strain gim4, stronger effect = lower value 0.217 | locus YEL037C, strain rad23, stronger effect = lower value 0.749 | locus YEL061C, strain CIN8 (second series), stronger effect = lower value 0.853 | locus YER015W, strain faa2, stronger effect = lower value 0.478 | locus YER016W, strain bim1, stronger effect = lower value 0.758 | locus YER110C, stronger effect = lower value 0.807 | locus YER155C, strain BEM2 (second series), stronger effect = lower value 0.439 | locus YFR010W, strain ubp6, stronger effect = lower value 0.62 | locus YGL078C, strain dbp3, stronger effect = lower value 0.92 | locus YGL086W, strain mad1, stronger effect = lower value 0.723 | locus YGL173C, strain kem1, stronger effect = lower value 0.692 | locus YGL227W, strain vid30, stronger effect = lower value 0.86 | locus YGL240W, strain doc1, stronger effect = lower value 0.545 | locus YGL248W, strain PDE1, stronger effect = lower value 0.724 | locus YGL253W, strain hxk2, stronger effect = lower value 0.428 | locus YGR078C, strain PAC10, stronger effect = lower value 0.799 | locus YGR135W, strain pre9, stronger effect = lower value 0.815 | locus YGR252W, strain gcn5, stronger effect = lower value 0.634 | locus YHR013C, strain ard1, stronger effect = lower value 0.816 | locus YHR027C, strain rpn1, stronger effect = lower value 0.618 | locus YHR079C, strain IRE1 (second series), stronger effect = lower value 0.885 | locus YHR079C, strain IRE1, stronger effect = lower value 0.67 | locus YHR094C, strain hxt1, stronger effect = lower value 0.913 | locus YHR129C, strain ARP1, stronger effect = lower value 0.865 | locus YHR142W, strain chs7, stronger effect = lower value 0.536 | locus YHR200W, strain rpn10, stronger effect = lower value 0.905 | locus YIL066C, strain RNR3, stronger effect = lower value 0.807 | locus YIL125W, strain kgd1, stronger effect = lower value 0.901 | locus YIR030C, strain dcg1, stronger effect = lower value 0.77 | locus YJL092W, strain hpr5, stronger effect = lower value 0.782 | locus YJL095W, strain BCK1 (second series), stronger effect = lower value 0.791 | locus YJL095W, strain BCK1, stronger effect = lower value 0.606 and 0.709 | locus YJL129C, strain trk1, stronger effect = lower value 0.762 | locus YJL154C, strain vps35, stronger effect = lower value 0.839 | locus YJL164C, strain tpk1, stronger effect = lower value 0.607 | locus YJL166W, strain qcr8, stronger effect = lower value 0.493 | locus YJL187C, strain SWE1 (second series), stronger effect = lower value 0.798 | locus YJR043C, strain POL32, stronger effect = lower value 0.567 | locus YJR066W, strain TOR1, stronger effect = lower value 0.716 | locus YKL009W, strain mrt4, stronger effect = lower value 0.82 | locus YKL160W, strain elf1, stronger effect = lower value 0.7 | locus YKR001C, strain vps1, stronger effect = lower value 0.582 | locus YKR026C, strain gcn3, stronger effect = lower value 0.866 | locus YKR091W, strain srl3, stronger effect = lower value 0.877 | locus YLL001W, strain dnm1, stronger effect = lower value 0.596 | locus YLL026W, stronger effect = lower value 0.65 | locus YLL041C, strain sdh2, stronger effect = lower value 0.801 | locus YLR027C, strain aat2, stronger effect = lower value 0.569 | locus YLR058C, strain SHM2, stronger effect = lower value 0.801 | locus YLR113W, strain HOG1, stronger effect = lower value 0.819 | locus YLR221C, strain rsa3, stronger effect = lower value 0.483 | locus YLR258W, strain gsy2, stronger effect = lower value 0.735 | locus YLR262C, strain YPT6 (second series), stronger effect = lower value 0.826 | locus YLR268W, strain sec22, stronger effect = lower value 0.669 | locus YLR320W, strain mms22, stronger effect = lower value 0.502 | locus YLR330W, strain CHS5, stronger effect = lower value 0.822 | locus YLR342W, strain FKS1, stronger effect = lower value 0.889 | locus YLR370C, strain arc18, stronger effect = lower value 0.766 | locus YLR371W, strain rom2, stronger effect = lower value 0.595 | locus YLR384C, strain iki3, stronger effect = lower value 0.658 | locus YLR418C, strain cdc73, stronger effect = lower value 0.645 | locus YML016C, strain PPZ1, stronger effect = lower value 0.842 | locus YML032C, strain rad52, stronger effect = lower value 0.801 | locus YML120C, strain ndi1, stronger effect = lower value 0.666 | locus YML124C, strain tub3, stronger effect = lower value 0.901 | locus YMR058W, strain fet3, stronger effect = lower value 0.559 | locus YMR129W, stronger effect = lower value 0.798 | locus YMR205C, strain PFK2, stronger effect = lower value 0.732 | locus YMR223W, strain ubp8, stronger effect = lower value 0.735 | locus YMR231W, strain pep5, stronger effect = lower value 0.522 | locus YNL067W, strain RPL9B, stronger effect = lower value 0.779 | locus YNL071W, strain lat1, stronger effect = lower value 0.538 | locus YNL183C, strain NPR1, stronger effect = lower value 0.623 | locus YNL209W, strain ssb2, stronger effect = lower value 0.628 | locus YNL233W, strain BNI4, stronger effect = lower value 0.767 | locus YNL248C, strain rpa49, stronger effect = lower value 0.493 | locus YNL250W, strain rad50, stronger effect = lower value 0.884 | locus YNL271C, strain bni1, stronger effect = lower value 0.887 | locus YNL298W, strain CLA4, stronger effect = lower value 0.906 | locus YNL307C, strain MCK1, stronger effect = lower value 0.575 | locus YNL322C, strain KRE1 (second series), stronger effect = lower value 0.711 | locus YNR049C, strain mso1, stronger effect = lower value 0.908 | locus YNR052C, strain pop2, stronger effect = lower value 0.821 | locus YOL147C, strain pex11, stronger effect = lower value 0.827 | locus YOR001W, strain rrp6, stronger effect = lower value 0.643 | locus YOR069W, strain VPS5, stronger effect = lower value 0.891 | locus YOR070C, strain gyp1, stronger effect = lower value 0.645 | locus YOR083W, strain WHI5, stronger effect = lower value 0.554 | locus YOR106W, strain vam3, stronger effect = lower value 0.359 | locus YOR136W, strain idh2, stronger effect = lower value 0.865 | locus YOR144C, strain elg1, stronger effect = lower value 0.932 | locus YOR184W, strain ser1, stronger effect = lower value 0.679 | locus YOR231W, strain MKK1, stronger effect = lower value 0.684 | locus YOR265W, strain rbl2, stronger effect = lower value 0.756 | locus YOR270C, strain vph1, stronger effect = lower value 0.352 | locus YOR290C, strain snf2, stronger effect = lower value 0.685 | locus YOR316C, strain cot1, stronger effect = lower value 0.921 | locus YPL051W, strain arl3, stronger effect = lower value 0.583 | locus YPL078C, strain atp4, stronger effect = lower value 0.562 | locus YPL106C, strain sse1, stronger effect = lower value 0.808 | locus YPL240C, strain hsp82, stronger effect = lower value 0.752 | locus YPL256C, strain CLN2, stronger effect = lower value 0.822 | locus YPR163C, strain tif3, stronger effect = lower value 0.854 | locus YPR167C, strain met16, stronger effect = lower value 0.904 | strain wtn01, stronger effect = lower value 0.652
0.969 (inactive) and 0.726 (active): locus YHR030C, strain SLT2, stronger effect = lower value

— PubChem BioAssay AID1159580 (chemical genetic matrix, 2015)
